Reference: PubChem BioAssay (NCATS)
“And” between values parts separate entries of the source, which are not always exact repeats. Equal values may be shown once. Records with an inconclusive call do not appear. Where a call stands in place of a potency, no number is given. Values without a mark were called inactive. The source made the active and inactive calls. Calls come from the whole dose curve; as a rule, active = well fitted curve in the direction sought with a large enough effect; inconclusive = small, poorly fitted or top-dose-only effect, or another doubt; inactive = no such curve, though single readings can be large; an effect the other way counts as inactive or inconclusive.

Experiments:
[1] = Quantitative highthroughput screen to assess conditional lethalithy of NOMO1 cells grown in RPMI1640 with untreated serum (RPMI+s) (AID 1963876); note: nearly all actives have a fitted effect of over 35% in size
In short: (§1)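 Each medium arm—HPLM with 10% dialyzed FBS, or RPMI1640 with 5 mM glucose and 10% untreated or dialyzed FBS—was screened against an 11-point, 3-fold compound titration for 48 h at 37 °C, with CellTiter-Glo luminescence as endpoint.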

[2] = Quantitative highthroughput screen to assess conditional lethalithy of NOMO1 cells grown in Human Plasma-Like Medium with dialyzed fetal bovine serum (HPLM+ds) (AID 1963878); note: nearly all actives have a fitted effect of over 35% in size
In short: as §1

[3] = Quantitative highthroughput screen to assess conditional lethalithy of P12 Ichikawa cells grown in RPMI1640 with dialyzed fetal bovine serum (RPMI+ds) (AID 1963880); settings: Potency: P12-Ichikawa viability; note: nearly all actives have a fitted effect of over 35% in size
In short: as §1

[4] = Quantitative highthroughput screen to assess conditional lethalithy of P12 Ichikawa cells grown in RPMI1640 with untreated serum (RPMI+s) (AID 1963881); settings: Potency: viability; note: nearly all actives have a fitted effect of over 35% in size; for viability: series mostly up to about 46 µM
In short: as §1

[5] = Quantitative highthroughput screen to assess conditional lethalithy of SEM cells grown in Human Plasma-Like Medium with dialyzed fetal bovine serum (HPLM+ds) (AID 1963882); note: nearly all actives have a fitted effect of over 35% in size; for viability: series mostly up to about 46 µM
In short: as §1

[6] = Quantitative highthroughput screen to assess conditional lethalithy of SEM cells grown in RPMI1640 with unreated serum (RPMI+s) (AID 1963883); note: nearly all actives have a fitted effect of over 35% in size
In short: as §1

[7] = Quantitative highthroughput screen to assess conditional lethalithy of SEM cells grown in RPMI1640 with dialyzed fetal bovine serum (RPMI+ds) (AID 1963884); note: nearly all actives have a fitted effect of over 35% in size; for viability: series mostly up to about 46 µM
In short: as §1

[8] = Cellular viability qHTS for adrenocortical cancer (ACC) cell line SW-13 (AID 1963989); settings: SW-13 ACC cells viability, CellTiter-Glo, 48 h; activity (max response): hits give low values; note: nearly all actives have a fitted effect of over 65% in size;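 for activity (max response): cells grown in serum-free medium with ITS supplement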
In short: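 IC50 and maximal-response values come from four-parameter logistic fits of titration data. SW-13 cells in serum-free medium received compounds (up to 46 uM final) for 48 h before CellTiter-Glo luminescence.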

[9] = Cellular viability qHTS for adrenocortical cancer (ACC) cell line NCI-H295R (AID 1963990); note: nearly all actives have a fitted effect of over 60% in size
In short: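 Adrenocortical carcinoma cells, suspended at 300 000 cells/mL in serum-free DMEM plus ITS, rested overnight before pin transfer of compound. After two days' incubation, ATP-dependent luminescence was recorded and curve-fitted.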

[10] = Quantitative highthroughput screen to assess conditional lethalithy of P12 Ichikawa cells grown in Human Plasma-Like Medium with dialyzed fetal bovine serum (HPLM+ds) (AID 1963879); settings: Potency: viability; note: nearly all actives have a fitted effect of over 35% in size; for viability: series mostly up to about 46 µM
In short: as §1
Potency is the fitted concentration of half-maximal effect.

## CCCCn1c(=O)n(Cc2ccccc2F)c(=O)c2[nH]c(Cc3ccc(NC(C)=O)cc3)nc21
[1]
  Potency: inactive
[2]
  Potency: inactive
[3]
  Potency: inactive
[4]
  Potency: inactive
[5]
  Potency: inactive
[6]
  Potency: inactive
[7]
  Potency: inactive
[8]
  activity (max response): -3.74%
[9]
  Potency: inactive

## CC(=O)O[C@H]1C[C@@H]2CC[C@H]3[C@H]4C[C@H]([N+]5(C)CCCCC5)[C@@H](OC(C)=O)[C@@]4(C)CC[C@@H]3[C@@]2(C)C[C@H]1[N+]1(C)CCCCC1
[1]
  Potency: inactive
[2]
  Potency: inactive
[3]
  Potency: inactive
[4]
  Potency: inactive
[5]
  Potency: inactive
[7]
  Potency: inactive
[8]
  activity (max response): 7.56%
[9]
  Potency: inactive

## CCc1cc(C(C)=NOCc2ccc(C3CCCCC3)c(C(F)(F)F)c2)ccc1CN1CC(C(=O)O)C1
[1]
  Potency: 8.33 µM (active)
[10]
  Potency: 8.33 µM (active)
[3]
  Potency: 7.43 µM (active)
[4]
  Potency: 9.35 µM (active)
[5]
  Potency: 7.43 µM (active)
[6]
  Potency: 13.2 µM (active)

## NC(CO)C(=O)NNCc1ccc(O)c(O)c1O (stereo not drawn)
[1]
  Potency: inactive
[2]
  Potency: inactive
[4]
  Potency: 26.4 µM (active)

## C[C@]12CC[C@@H]3c4ccc(O)cc4CC[C@H]3[C@H]1[C@@H](O)[C@@H](O)[C@H]2O
[1]
  Potency: inactive
[2]
  Potency: inactive
[3]
  Potency: inactive
[4]
  Potency: inactive
[8]
  activity (max response): -1.98%
[9]
  Potency: inactive

## COc1cc(N2CCN(C)CC2)ccc1Nc1nc(N)c(C(=O)c2c(Cl)cccc2Cl)s1
[1]
  Potency: inactive
[2]
  Potency: inactive
[6]
  Potency: 20.9 µM (active)
[7]
  Potency: 20.9 µM (active)

## COc1ccc(-c2ccc3c(N4CCOC[C@H]4C)nc(N4CCOC[C@H]4C)nc3n2)cc1CO
[1]
  Potency: 18.7 µM (active)
[10]
  Potency: 18.7 µM (active)

## CNC(=O)c1ccccc1Sc1ccc2c(C=Cc3ccccn3)n[nH]c2c1
[1]
  Potency: 2.35 µM (active)
[2]
  Potency: 4.18 µM (active)
[10]
  Potency: 7.43 µM (active)
[7]
  Potency: 4.69 µM (active)

## Cc1[nH]c(C=C2C(=O)Nc3ccccc32)c(C)c1CCC(=O)O
[1]
  Potency: 14.8 µM (active)
[10]
  Potency: 9.35 µM (active)
[3]
  Potency: 18.7 µM (active)
[4]
  Potency: 13.2 µM (active)

## O=C(CCCN1CCC(O)(c2ccc(Cl)cc2)CC1)c1ccc(F)cc1
[1]
  Potency: inactive
[2]
  Potency: inactive
[3]
  Potency: inactive
[4]
  Potency: inactive
[5]
  Potency: inactive
[6]
  Potency: inactive

## COc1ccc(-n2c(C)c([N+](=O)[O-])c3ccc(O)cc32)cc1
[1]
  Potency: inactive
[10]
  Potency: inactive
[3]
  Potency: inactive
[4]
  Potency: inactive
[5]
  Potency: inactive
[6]
  Potency: inactive
[7]
  Potency: inactive
[8]
  activity (max response): 3.14%

## Cc1ccc(C(C)(O)c2nc3ccccc3s2)c(C)c1 (stereo not drawn)
[1]
  Potency: 13.2 µM (active)
[10]
  Potency: 10.5 µM (active)
[3]
  Potency: 18.7 µM (active)
[4]
  Potency: 14.8 µM (active)

## CCc1cncnc1N1CCN(Cc2nc3ccc(C(F)(F)F)cc3[nH]2)CC1
[1]
  Potency: inactive
[2]
  Potency: inactive
[9]
  Potency: 17.8 µM (active)

## O=C(CCc1ccc(O)cc1)c1c(O)cc(O)cc1O[C@@H]1O[C@H](CO)[C@H](O)[C@H](O)[C@H]1O
[1]
  Potency: inactive
[10]
  Potency: inactive
[3]
  Potency: inactive
[4]
  Potency: inactive
[5]
  Potency: inactive
[6]
  Potency: inactive

## COC[C@@H](c1ccc(C(F)(F)F)cc1)N1CCN(C2(C)CCN(C(=O)c3c(C)ncnc3C)CC2)C[C@H]1C
[1]
  Potency: 2.35 µM (active)
[10]
  Potency: inactive
[3]
  Potency: inactive
[4]
  Potency: inactive

## CO[C@@H](C(=O)N1Cc2[nH]nc(NC(=O)c3ccc(N4CCN(C)CC4)cc3)c2C1)c1ccccc1
[1]
  Potency: 0.148 µM (active)
[2]
  Potency: 0.0469 µM (active)
[5]
  Potency: 0.132 µM (active)
[6]
  Potency: 0.0743 µM (active)
[7]
  Potency: 0.0833 µM (active)

## C=CCNc1c(O)cc2c(O)c1C[C@@H](C)C[C@H](OC)[C@@H](O)[C@@H](C)C=C(C)[C@H](OC(N)=O)[C@@H](OC)C=CC=C(C)C(=O)N2
[1]
  Potency: 10.5 µM (active)
[2]
  Potency: 13.2 µM (active)
[5]
  Potency: 1.66 µM (active)
[6]
  Potency: 0.833 µM (active)
[7]
  Potency: 0.833 µM (active)

## CC(=O)O[C@]1(C(C)=O)CC[C@H]2[C@@H]3C=C(Cl)C4=CC(=O)[C@@H]5C[C@H]5[C@]4(C)[C@@H]3CC[C@@]21C
[1]
  Potency: 0.59 µM (active)
[10]
  Potency: 2.96 µM (active)
[3]
  Potency: 2.35 µM (active)
[4]
  Potency: 2.96 µM (active)
[5]
  Potency: inactive
[6]
  Potency: inactive
[7]
  Potency: inactive

## COc1ccc(C(C)=O)c(O)c1
[1]
  Potency: 2.64 µM (active)
[2]
  Potency: 0.935 µM (active)
[4]
  Potency: 8.33 µM (active)
[6]
  Potency: inactive
[7]
  Potency: inactive

## Cc1cnc(Nc2ccc(F)cc2Cl)nc1-c1c[nH]c(C(=O)N[C@H](CO)c2cccc(Cl)c2)c1
[1]
  Potency: 1.05 µM (active)
[2]
  Potency: 1.66 µM (active)
[8]
  Potency: 20 µM (active)

## CC[C@]12C=CCN3CC[C@@]4(c5cc([C@@]6(C(=O)OC)C[C@H]7C[C@@H](C(C)(F)F)CN(Cc8c6[nH]c6ccccc86)C7)c(OC)cc5N(C)[C@H]4[C@@](O)(C(=O)OC)[C@H]1OC(C)=O)[C@@H]32
[1]
  Potency: 0.0332 µM (active)
[10]
  Potency: 0.0372 µM (active)
[3]
  Potency: 0.0743 µM (active)
[4]
  Potency: 0.0264 µM (active)
[5]
  Potency: 0.0296 µM (active)
[6]
  Potency: 0.0187 µM (active)
[7]
  Potency: 0.0332 µM (active)

## C[C@H]1O[C@@H](n2cc(F)c(=O)[nH]c2=O)[C@H](O)[C@H]1O
[1]
  Potency: inactive
[10]
  Potency: inactive
[3]
  Potency: inactive
[4]
  Potency: inactive

## Cn1c2cc(S(C)=O)sc2c2cnn(Cc3cccc(N)c3)c(=O)c21 (stereo not drawn)
[1]
  Potency: inactive
[2]
  Potency: inactive
[9]
  Potency: inactive

## CC1COC2(CCN(c3nc(=O)c4cc(C(F)(F)F)cc([N+](=O)[O-])c4s3)CC2)O1 (stereo not drawn)
[1]
  Potency: inactive
[2]
  Potency: inactive
[8]
  activity (max response): -6.91%
[9]
  Potency: inactive

## COc1cccc(-c2ccc(NC(=O)C3=C(C(=O)O)CCC3)c(F)c2)c1
[1]
  Potency: inactive
[2]
  Potency: inactive
[10]
  Potency: 16.6 µM (active)
[5]
  Potency: inactive

## CC(=O)Oc1cc2c(s1)CCN(C(C(=O)C1CC1)c1ccccc1F)C2 (stereo not drawn)
[1]
  Potency: 14.8 µM (active)
[2]
  Potency: 4.69 µM (active)
[5]
  Potency: 18.7 µM (active)
[8]
  activity (max response): -22.6% and -6.86%
[9]
  Potency: inactive

## Cn1cc(C=CC(=O)c2cccc(F)c2)cc1C=CC(=O)NO
[1]
  Potency: inactive
[2]
  Potency: inactive
[10]
  Potency: inactive
[4]
  Potency: inactive
[5]
  Potency: inactive
[6]
  Potency: inactive
[7]
  Potency: inactive

## CC1(C)CC(O)CC(C)(C)N1[O]
[1]
  Potency: inactive
[2]
  Potency: inactive
[10]
  Potency: inactive
[4]
  Potency: inactive
[5]
  Potency: inactive
[6]
  Potency: inactive
[7]
  Potency: inactive
